Screens: PubChem, National Center for Advancing Translational Sciences (NCATS)
Rows were chosen to be rich in hits. Some 2.7% of all compounds tested hit in one or more screens of this group.
TrxR1 substrate – rat thioredoxin reductase 1 substrate activity; purified TrxR1 substrate turnover, NADPH consumption readout; Potency, µM (series often up to 114 µM), without a hit: at the top dose activity change, negative = substrate turnover; 390,000 tested, 0.01% active; AID 588456; also: % is scaled to controls: 0 for no effect and ±100 for the full control effect; nearly all actives have a fitted effect of over 50% in size
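Rat TrxR1, dispensed at 90 nM, was prereduced with 400 uM NADPH (final) for 5 min at ~22 deg C, then incubated with compound 15 min before 400 uM selenite. A first-read NADPH fluorescence drop versus no-compound background flagged substrates.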
TrxR1 inh – blocks rat thioredoxin reductase 1; O89049; recombinant rTrxR1, NADPH fluorescence consumption, selenite substrate; Potency, µM (doses to about 114 µM), for inactives: at the highest dose activity change, negative = inhibition, most hits filed as inhibitors; 390,000 tested, 1% active; also: % is scaled to controls: 0 for no effect and ±100 for the full control effect; nearly all actives have a fitted effect of over 65% in size
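Rat TrxR1 (90 nM in the dispensed reagent) was pre-reduced with 400 uM NADPH for 5 min at room temperature, then incubated with compound for 15 min. After 400 uM selenite was added, NADPH fluorescence (Ex 340/Em 450 nm) was followed for 8 min.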
HEK293 tox – cytotoxicity in counter-screen for GLP-1R inverse agonists; Potency, µM (top dose mostly 38.3 µM), inactives show at the highest dose activity change, negative = inhibition, hits mostly inhibitors; HEK293 cAMP-luciferase reporter cells, luminescence, 24 h; 410,000 tested, 0.13% active;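 also: loss of luciferase light is scored as toxicity; % is scaled to controls: 0 for no effect and ±100 for the full control effect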
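MLSMR compounds, 24 hr on cells at 37 deg C/5% CO2; luminescence after luciferase reagent (12 min RT). Inhibition counted as the undesired cytotoxic outcome.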
GLP-1R inv ag – GLP-1 receptor (human) inverse agonism | P43220 | HEK293 GLP-1R CRE-luciferase, luminescence, 24 h; GLP-1R form is constitutively active | Potency, µM (doses to about 38.3 µM), without a hit: at the highest dose activity change, negative = inhibition, most hits filed as inhibitors | 410,000 tested, 1.6% active | AID 624417; also: % is scaled to controls: 0 for no effect and ±100 for the full control effect; nearly all actives have a fitted effect of over 55% in size
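Using stably transfected HEK293 (constitutively active GLP-1R, cAMP-luciferase reporter), compounds were incubated 24 hr and luciferase measured by luminescence.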
mIDH1 inhibitor – inhibitors of human mutant IDH1 R132H; O75874; IDH1-R132H enzyme, NADPH consumption, diaphorase/resazurin fluorescence; Potency, µM (doses to about 76.6 µM), inactives show at the top dose activity change, negative = inhibition, most hits filed as inhibitors; 390,000 tested, 0.093% active; AID 602179; also: % is scaled to controls: 0 for no effect and ±100 for the full control effect; nearly all actives have a fitted effect of over 65% in size
Target sequence (O75874 whole entry R132H, stated change not applied): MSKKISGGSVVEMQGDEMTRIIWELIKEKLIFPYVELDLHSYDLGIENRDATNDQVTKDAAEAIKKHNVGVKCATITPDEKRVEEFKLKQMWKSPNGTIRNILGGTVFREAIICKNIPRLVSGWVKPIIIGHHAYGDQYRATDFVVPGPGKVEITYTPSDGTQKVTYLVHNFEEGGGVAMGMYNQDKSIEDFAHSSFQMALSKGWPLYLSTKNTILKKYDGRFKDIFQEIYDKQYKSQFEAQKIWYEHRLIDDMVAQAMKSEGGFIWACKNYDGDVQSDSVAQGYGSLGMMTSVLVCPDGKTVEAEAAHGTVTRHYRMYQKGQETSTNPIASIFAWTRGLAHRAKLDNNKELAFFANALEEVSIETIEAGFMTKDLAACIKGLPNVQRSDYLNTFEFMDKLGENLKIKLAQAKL
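IDH1-R132H (0.5 ug/mL) preincubated 30 min with compound, then NADPH (0.016 mM) and alpha-KG (2 mM) added; 80 min at RT, pH 7.5. Remaining NADPH coupled via diaphorase/resazurin to fluorescence (540/590 nm); concentration-response curves normalized to no-enzyme control.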
GLP-1R agonist – activates the human GLP-1 receptor; P43220; HEK293 GLP-1R CRE-luciferase, luminescence, 4-6 h; cells express a hypersensitive GLP-1R form; Potency, µM (titrated, usually from 45.6 µM), without a hit: top-dose activation, hits mostly activators; 380,000 tested, 0.007% active; AID 624172; also: % of control where 0% means no effect
The depositor's hits bear a star; i = inactive; ? = inconclusive; · = no result shown; ! = not active in a repeat; [ ] = dose if it differs, or a comment. Calls follow the shape of the dose curve; as a rule, active = well fitted curve in the direction sought with a large enough effect; inconclusive = small, poorly fitted or top-dose-only effect, or another doubt; inactive = no such curve, though single readings can be large; an effect the other way counts as inactive or inconclusive. Potency is read from the fitted curve at half-maximal effect.

SMILES	TrxR1 substrate	TrxR1 inh	HEK293 tox	GLP-1R inv ag	mIDH1 inhibitor	GLP-1R agonist
COc1ccc(-c2cc([C@H]3[C@@H]4C=CCC[C@@]4(C)C(=O)N3Cc3ccccc3)ccc2F)cc1	-1%	17%	4%	10µM*	3%	6%
CCOCCn1cnc2sc(C(=O)Nc3ccccc3C(=O)OC)c(C)c2c1=O	-4%[57.1 µM]	25%[57.1 µM]	14%	5%	10%	·
CCCCCCCCCCCCCCCCCCN(CCCCCCCCCCCCCCCCCC)c1ccccc1	7%	22%	·	·	·	·
O=C(COc1ccccc1Cl)OCc1cc(=O)n2nc(C3CCCCC3)sc2n1	2%[57.1 µM]	16%[57.1 µM]	1%	23%	-5%	·
COc1ccc(N2CCN(c3ncnc4scc(-c5ccccc5)c34)CC2)cc1	6%	23%	-7%	6.3µM*	1%	12%
COC(=O)N1C(=O)[C@@](c2ccccc2)(C2CCCCC2)N1C(=O)OC	2%	45µM*	-17%	-15%	-4%	0%
Cc1cc2c(c(C)c1Cl)C(c1ccc3c(c1)OCO3)CC(O)(c1ccccc1)O2 (configuration not stated)	-7%	6%	·	·	·	·
CCc1nc2sc3ccccc3c(=O)c2c(=O)n1Cc1ccco1	-6%[57.1 µM]	14µM*	-10%	66%	-7%	5%
COC(=O)CSc1nc(N2CCCCC2)c2c(c1C#N)CCCC2	11%[57.1 µM]	-1%	21%	10µM*	10%	-1%
CC(=O)c1ccc[n+](CC(=O)c2ccc(F)cc2)c1	8%	15%	·	·	·	·
CCCCCc1ccc(OCCCC[n+]2ccc(C)cc2)c(CCCCC)c1	-10%	1%	?	?	-7%	1%
O=S(=O)(c1ccc2nnn(O)c2c1)N1CCOCC1	-6%	56µM*	0%	-3%	9%	-7%
Cc1cccc(N2CCN(c3ccc4cc(S(=O)(=O)N5CCC(C)CC5)ccc4n3)CC2)c1C	2%[57.1 µM]	11%[57.1 µM]	2%	5%	8%	·
O=C(c1cc(COc2ccc(F)cc2F)on1)N1CCN(C(=O)c2ccco2)CC1	2%	50µM*	-2%	1%	-1%	-26%
COCCN=C1Sc2nc3ccc(C)cc3cc2CN1Cc1cccs1	-14%[57.1 µM]	-48%	5%[7.66 µM]	?	9%	17%
CC(C)Cn1cc(C(=O)N2CCN(c3cccc(Cl)c3)CC2)c2c3ccccc3n(C)c2c1=O	29%	37%	-17%	10µM*	20%	·
CCC1CCCCN1CCCNC(=O)C(C)n1nc(C)c2sc3ccccc3c2c1=O (configuration not stated)	11%	13%	?	7.9µM*	1%	-6%
COc1cccc(NC(CNS(=O)(=O)c2ccc(C)cc2)c2ccccc2)c1 (configuration not stated)	0%	12%	-7%	10µM*	·	·
CCc1nnc2c3ccccc3nc(N3CCN(c4cc(Cl)ccc4C)CC3)n12	-9%	0%	13%	8%	18%	·
CCCCCCN1C[C@H](n2cc(-c3ccc(F)cc3)nn2)[C@@H](O)C[C@@H]1c1ccccc1	·	·	3%	-19%	7%	-3%
CC(C)(C)n1ncc2c(=O)n(Cc3cccc(Oc4ccccc4)c3)cnc21	-4%	2%	·	·	·	·
CCOC(=O)N1CCN(C(=O)c2ccc3[nH]c(C)c(C)c3c2)CC1	2%	11%	-15%	18%	0%	10%
COc1ccc(CNC(=O)c2sc3nc4n(c(=O)c3c2C)CCCCC4)cc1	23%	7.1µM*	1%	-29%	-8%	·
CN(C)CC/C=C1\c2ccc(F)cc2Sc2cc(F)c(Cl)cc21	6%	11%	?	7.9µM*	13%	-3%
O=C(CN(Cc1ccccc1)C(=O)CCl)c1cccc(Br)c1	-5%	14µM*	-31%	?	2%	-3%
SMILES	TrxR1 substrate	TrxR1 inh	HEK293 tox	GLP-1R inv ag	mIDH1 inhibitor	GLP-1R agonist
CCCCCCc1ccc(N2C[C@H](CCCCC)[C@@H](CC(=O)NCc3ccc(OC)cc3)C2=O)cc1	6%[57.1 µM]	17%[57.1 µM]	6%	?	10%	-4%
CN1CCC(C(=O)N2CCCC(C(=O)c3ccc4c5c(cccc35)CC4)C2)CC1 (configuration not stated)	22%	-10%	-8%	8.9µM*	2%	-1%
COc1cccc(CN2CCc3nc(Nc4ccc5c(c4)OCCO5)ncc3C2)c1OC	1%[57.1 µM]	15%[57.1 µM]	-5%	?	·	·
CC1SC(C)C(=O)N(CC(=O)Nc2ccc([N+](=O)[O-])cc2)C1=O (configuration not stated)	-5%[57.1 µM]	13%[57.1 µM]	-1%[7.66 µM]	-6%[7.66 µM]	4%	-1%
COC(=O)c1cccc(-c2ccc(/C=N/N3C(=O)C4C5C=CC(C6CC56)C4C3=O)o2)c1 (configuration not stated)	6%[57.1 µM]	16%[57.1 µM]	-6%	-36%	-2%	7%
Cc1ccc(-n2ncc(C(=O)NCCc3c[nH]c4ccccc34)c2C2CCN(C(=O)OC(C)(C)C)CC2)cc1C	-11%	12%	-9%	11µM*	0%	-4%
CSc1cccc(NC(=O)CN2C(=O)COc3ccc(Cl)cc32)c1	2%	26%	-7%	?	-14%	·
COc1ccc(OC)c(NC(=O)CN(c2ccc(C(C)C)cc2)S(=O)(=O)c2c(C)noc2C)c1	4%	27%	-17%	?	5%	0%
CCCCCCn1c(=O)n2n(c1=O)C[C@]1(OC(=O)NCC3CCCCC3)CN(S(=O)(=O)c3ccc(C)cc3)C[C@]1(O)C2	·	·	-20%	10µM*	9%	-3%
COCCNCc1nc2sc(C)c(-c3ccccc3)c2c(=O)[nH]1	3%	13%	?	11µM*	3%	9%
O=C(/C=C/c1ccco1)Nc1nc(-c2ccccn2)cs1	9%[0.0914 µM]	14µM*	?	?	0%	-1%
COc1ccc(/C=C2\SC(=S)N(C(Cc3ccccc3)C(=O)O)C2=O)cc1 (configuration not stated)	-2%[57.1 µM]	7%[57.1 µM]	-11%	-20%	-9%	-2%
Cn1ccsc1=NC(=O)c1ccc(Cl)c([N+](=O)[O-])c1	2%	12%	0%	15%	5%	-4%
Cc1ccc(C2CC(c3ccc(Br)cc3)=NN2C(=O)CSC2=NN3CCCC(=O)N=C3S2)cc1 (configuration not stated)	-2%	6%	-17%	4.5µM*	6%	-1%
CC[C@@]1(c2ccccc2)C(=O)N(C(=O)OC)N1C(=O)OC	3%	1.3µM*	-4%	0%	4%	0%
CCN(CC)c1cc(C)c2cc(NC(=O)/C=C/c3cc(OC)c(OC)c(OC)c3)ccc2n1	-7%	-5%	?	11µM*	8%	·
CCCCc1cc(=O)oc2c(CN(CC)CC)c(O)c(Cl)cc12	i	?	188%	7%	2%	-9%
